A short description of experiment [1]: yeast AGP1-GFP fluorescence change, single-dose – cell-based, flow cytometry, S. cerevisiae, cherry picks, confirmation (AID 2273;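 active = GFP response above 150% of the DMSO level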;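 note: median GFP channel fluorescence over the whole cell population gate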). As to conditions: S. cerevisiae AGP1-GFP strain, 3 h, at 10 µM. (In flow cytometry, cells or beads pass a laser one at a time.)
In experiment [2] the target is Integrin beta-1 (Homo sapiens) + Integrin alpha-4 (Homo sapiens) (UniProt P13612+P05556). Description: alpha4beta1 integrin LIBS antibody binding reduction – U937 cells, HUTS-21 mAb, flow cytometry, validation set, VLA-4 allosteric modulator project, pilot screen (AID 2674;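 active = inhibition above 50%, about 3 SD of the validation set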;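 note: antibody binding induced by the VLA-4 ligand LDV present at three times its Kd; 0% = LDV ligand with antibody and no compound and 100% = antibody without LDV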). As to conditions: HUTS-21 LIBS mAb binding, at 6.7 µM, stronger effect = higher value, binding induced by LDV ligand.

Experiment [3] can be described thus: calorie-restriction mimetic ROS inhibitors, yeast – validation compound set, pilot screen (AID 2706;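 active = superoxide response below 65% of plate, a cut near 3 SD across the whole screen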;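 note: yeast exposed to compound for one week at 30 degrees C before staining; 100% = mean of all compound wells on the same plate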). The note with it: S. cerevisiae aging, superoxide DHE fluorescence; at 10 µM; stronger effect = lower value.
Experiment [4] deals with Beta-adrenergic receptor kinase 1 (Homo sapiens) (UniProt P25098). The experiment in a line: GRK2 binders displacing RNA aptamer, biochemical, validation, human GRK2, bead flow cytometry (AID 488806;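 active = aptamer binding inhibition above 30%, about 3 SD of noise from non-fluorescent compounds; inactive = inhibition at or below 30%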). The note with it: bead-bound GRK2, FAM-aptamer displacement, at 10 µM, stronger effect = higher value.
The target of experiment [5] is Beta-2 adrenergic receptor (Homo sapiens) (UniProt P07550). Description: agonist-induced loss of surface beta2AR – cell-based, FAP fluorogen, flow cytometry, validation set, pilot screen (AID 504459;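 active = percent response above 42, roughly 3 SD of non-fluorescent test compounds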;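 note: agonist-driven loss of surface beta2AR via internalization measured by FAP dye flow cytometry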). As to conditions: Am2.2-beta2AR cells, at 10 µM, stronger effect = higher value.
The target in experiment [6] is AP-2 complex subunit beta (Homo sapiens) (UniProt P63010). The experiment in a line: beta-arrestin/AP2 interaction blockers – biochemical, validation set, GST-AP2 beads, flow cytometry, pilot screen (AID 504541;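 active = inhibition above 54%, about 3 SD of non-fluorescent compounds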;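 note: AP2 carries R879A mutation and is captured from E. coli lysate; bead-bound FITC arrestin peptide fluorescence measuring arrestin peptide binding to AP2; 0% = DMSO wells and 100% = excess unlabeled arrestin peptide control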). As to conditions: FITC arrestin peptide, at 10 µM, stronger effect = higher value, AP2 beta2 appendage fragment, R879A mutant.
A short description of experiment [7]: cytosolic pH regulators acting via V-ATPase – S. cerevisiae, pHLuorin, HTS validation (AID 504600; in the data active = response above about 15%;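 note: plate controls were DMSO for no effect and reference compound for full effect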). The note with it: V-ATPase proton transport, at 10 µM, stronger effect = higher value.
Experiment [8] relates to anti-desmoglein-3 scFv antibody binding to human DSG3. The experiment in a line: blockers of pathogenic pemphigus antibody–desmoglein-3 binding – biochemical, validation compound set, bead-based, flow cytometry, pilot screen (AID 588368;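 active = binding below the plate cutoff, the plate median minus 3 SD, with a reading above zero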;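 note: signal is the median channel fluorescence of bead-bound GFP antibody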). The note with it: Protein G beads, DSG3-Fc, scFv-GFP binding, at 10 µM, stronger effect = lower value.
Experiment [9] in a line: Nile Red efflux blockade in pump-expressing yeast – validation compound set, multiplex, phenotypic, pilot screen (AID 588506;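 active = efflux inhibition above 0.42, the validation set average plus 4 SD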;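 note: Nile Red retained in cells so higher fluorescence means more efflux inhibition; 0 = negative control wells and 1 = enniatin B 25 µM full block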). The note with it: S. cerevisiae pump-expressing triplex, Nile Red efflux flow cytometry; at 10 µM; stronger effect = higher value; the pumps come from Candida albicans.
Experiment [10] has as its target ATP-binding cassette sub-family B member 6 (Homo sapiens) (UniProt Q9NP58). The experiment in a line: blockers of ABCB6-driven porphyrin uptake – K562-ABCB6 cells, flow cytometry, validation set, pilot screen (AID 588550;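 active = inhibition above the screen-wide mean plus 3 SD, about 51%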;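 note: 0% = DMSO wells and 100% = benzethonium chloride 70 µM positive control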). The note with it: K562-ABCB6 porphyrin accumulation, 1 h, at 10 µM, stronger effect = higher value.
A short description of experiment [11]: AML differentiation inducers, ER-HoxA9 marrow cells – cell-based, GFP/MAC1 double positive, flow cytometry, validation set, primary screen (AID 588685).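 Note: compound exposure lasts four days before antibody staining and flow analysis; 0% = DMSO wells and 100% = 5 µM fulvestrant positive control.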 As to conditions: stronger effect = higher value, normalized: vehicle 0, fulvestrant 100.

A number with no mark means an inactive call. Active and inactive are the calls of the source.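 Rule for the calls, unless noted: active = differentiation response of at least 50%, scaled between solvent and reference control, from cells with both markers; inactive = the rest.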

Chain of Integrin beta-1 (Homo sapiens) + Integrin alpha-4 (Homo sapiens) (P05556 whole entry, looked up): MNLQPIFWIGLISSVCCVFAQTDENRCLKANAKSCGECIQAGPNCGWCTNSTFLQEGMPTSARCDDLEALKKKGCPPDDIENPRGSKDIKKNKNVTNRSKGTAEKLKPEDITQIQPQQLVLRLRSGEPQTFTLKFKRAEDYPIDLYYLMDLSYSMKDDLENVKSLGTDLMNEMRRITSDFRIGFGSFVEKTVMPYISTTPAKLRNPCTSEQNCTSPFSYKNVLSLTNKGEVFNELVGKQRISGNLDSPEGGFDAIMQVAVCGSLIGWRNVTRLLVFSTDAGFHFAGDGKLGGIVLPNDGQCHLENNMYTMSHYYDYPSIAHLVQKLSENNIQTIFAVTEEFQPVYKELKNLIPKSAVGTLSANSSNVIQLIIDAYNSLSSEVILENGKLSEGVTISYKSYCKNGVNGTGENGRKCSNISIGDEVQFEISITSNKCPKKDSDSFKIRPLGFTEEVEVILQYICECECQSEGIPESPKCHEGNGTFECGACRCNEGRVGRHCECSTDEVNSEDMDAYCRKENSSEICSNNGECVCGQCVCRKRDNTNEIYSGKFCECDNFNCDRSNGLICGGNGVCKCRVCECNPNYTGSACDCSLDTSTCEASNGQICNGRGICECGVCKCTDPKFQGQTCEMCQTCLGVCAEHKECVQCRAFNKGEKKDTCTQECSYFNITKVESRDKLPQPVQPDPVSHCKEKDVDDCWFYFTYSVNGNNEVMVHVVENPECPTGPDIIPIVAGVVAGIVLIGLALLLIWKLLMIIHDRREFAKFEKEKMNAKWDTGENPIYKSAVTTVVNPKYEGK
Chain of Integrin beta-1 (Homo sapiens) + Integrin alpha-4 (Homo sapiens) (P13612 whole entry, looked up): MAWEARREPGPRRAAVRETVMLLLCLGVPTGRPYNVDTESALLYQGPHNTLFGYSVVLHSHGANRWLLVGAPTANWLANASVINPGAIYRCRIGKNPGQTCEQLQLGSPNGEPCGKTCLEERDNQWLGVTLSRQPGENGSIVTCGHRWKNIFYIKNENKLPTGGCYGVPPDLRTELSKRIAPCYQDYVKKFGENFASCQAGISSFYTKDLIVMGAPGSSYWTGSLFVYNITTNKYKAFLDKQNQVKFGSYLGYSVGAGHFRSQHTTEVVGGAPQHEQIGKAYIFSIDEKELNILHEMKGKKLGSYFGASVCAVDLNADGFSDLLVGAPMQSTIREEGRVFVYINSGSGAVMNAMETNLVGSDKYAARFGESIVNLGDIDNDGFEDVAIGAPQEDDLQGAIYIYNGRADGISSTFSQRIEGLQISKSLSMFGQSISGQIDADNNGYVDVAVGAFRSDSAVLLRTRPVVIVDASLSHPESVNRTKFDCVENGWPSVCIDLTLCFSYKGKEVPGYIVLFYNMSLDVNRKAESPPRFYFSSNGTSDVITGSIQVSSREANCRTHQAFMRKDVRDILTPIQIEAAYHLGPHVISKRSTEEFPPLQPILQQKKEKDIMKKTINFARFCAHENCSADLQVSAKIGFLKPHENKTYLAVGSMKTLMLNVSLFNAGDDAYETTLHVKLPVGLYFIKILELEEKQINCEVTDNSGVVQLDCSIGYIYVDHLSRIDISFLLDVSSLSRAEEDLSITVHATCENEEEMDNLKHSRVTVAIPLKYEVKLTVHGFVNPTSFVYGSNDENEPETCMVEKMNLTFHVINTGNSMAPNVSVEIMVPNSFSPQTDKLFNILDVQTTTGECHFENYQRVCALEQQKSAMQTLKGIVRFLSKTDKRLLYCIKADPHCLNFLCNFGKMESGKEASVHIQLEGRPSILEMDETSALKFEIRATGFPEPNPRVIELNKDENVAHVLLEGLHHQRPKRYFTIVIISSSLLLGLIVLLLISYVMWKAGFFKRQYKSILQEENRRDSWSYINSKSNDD
Chain of Beta-2 adrenergic receptor (Homo sapiens) (P07550 whole entry, looked up): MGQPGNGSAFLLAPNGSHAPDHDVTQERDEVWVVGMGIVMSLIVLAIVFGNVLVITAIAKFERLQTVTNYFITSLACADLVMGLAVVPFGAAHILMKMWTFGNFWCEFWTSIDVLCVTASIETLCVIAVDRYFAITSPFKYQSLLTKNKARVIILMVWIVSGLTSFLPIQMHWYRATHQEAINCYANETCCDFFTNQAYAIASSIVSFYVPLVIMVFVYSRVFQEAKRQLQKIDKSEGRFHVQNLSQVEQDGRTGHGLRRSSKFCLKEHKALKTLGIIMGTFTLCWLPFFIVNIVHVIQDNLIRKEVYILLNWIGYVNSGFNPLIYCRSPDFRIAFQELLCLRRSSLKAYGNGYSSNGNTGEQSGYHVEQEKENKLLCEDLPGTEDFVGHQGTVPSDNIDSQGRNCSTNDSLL
Chain of ATP-binding cassette sub-family B member 6 (Homo sapiens) (Q9NP58 whole entry, looked up): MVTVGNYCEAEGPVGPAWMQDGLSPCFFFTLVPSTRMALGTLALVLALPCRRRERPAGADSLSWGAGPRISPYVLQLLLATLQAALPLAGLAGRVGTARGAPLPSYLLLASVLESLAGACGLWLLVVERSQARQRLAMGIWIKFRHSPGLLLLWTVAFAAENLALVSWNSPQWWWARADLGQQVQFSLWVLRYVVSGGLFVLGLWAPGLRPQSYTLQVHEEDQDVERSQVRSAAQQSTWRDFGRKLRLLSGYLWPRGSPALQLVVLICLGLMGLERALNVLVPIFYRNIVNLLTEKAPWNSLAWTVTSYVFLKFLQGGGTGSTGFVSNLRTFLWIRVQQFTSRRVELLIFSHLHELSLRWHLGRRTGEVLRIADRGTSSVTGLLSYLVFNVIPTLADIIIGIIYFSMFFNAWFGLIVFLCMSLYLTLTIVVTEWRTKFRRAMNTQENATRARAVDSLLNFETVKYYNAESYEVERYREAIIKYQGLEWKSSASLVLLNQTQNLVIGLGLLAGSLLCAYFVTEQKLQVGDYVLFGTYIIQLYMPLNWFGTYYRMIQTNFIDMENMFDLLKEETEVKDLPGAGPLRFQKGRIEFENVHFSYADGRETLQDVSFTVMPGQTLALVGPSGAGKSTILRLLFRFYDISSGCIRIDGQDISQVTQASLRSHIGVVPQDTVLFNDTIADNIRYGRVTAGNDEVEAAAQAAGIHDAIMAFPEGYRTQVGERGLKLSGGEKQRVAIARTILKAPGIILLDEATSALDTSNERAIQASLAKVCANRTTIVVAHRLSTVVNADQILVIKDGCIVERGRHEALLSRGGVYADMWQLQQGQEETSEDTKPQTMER
Chain of Beta-adrenergic receptor kinase 1 (Homo sapiens) (P25098 whole entry, looked up): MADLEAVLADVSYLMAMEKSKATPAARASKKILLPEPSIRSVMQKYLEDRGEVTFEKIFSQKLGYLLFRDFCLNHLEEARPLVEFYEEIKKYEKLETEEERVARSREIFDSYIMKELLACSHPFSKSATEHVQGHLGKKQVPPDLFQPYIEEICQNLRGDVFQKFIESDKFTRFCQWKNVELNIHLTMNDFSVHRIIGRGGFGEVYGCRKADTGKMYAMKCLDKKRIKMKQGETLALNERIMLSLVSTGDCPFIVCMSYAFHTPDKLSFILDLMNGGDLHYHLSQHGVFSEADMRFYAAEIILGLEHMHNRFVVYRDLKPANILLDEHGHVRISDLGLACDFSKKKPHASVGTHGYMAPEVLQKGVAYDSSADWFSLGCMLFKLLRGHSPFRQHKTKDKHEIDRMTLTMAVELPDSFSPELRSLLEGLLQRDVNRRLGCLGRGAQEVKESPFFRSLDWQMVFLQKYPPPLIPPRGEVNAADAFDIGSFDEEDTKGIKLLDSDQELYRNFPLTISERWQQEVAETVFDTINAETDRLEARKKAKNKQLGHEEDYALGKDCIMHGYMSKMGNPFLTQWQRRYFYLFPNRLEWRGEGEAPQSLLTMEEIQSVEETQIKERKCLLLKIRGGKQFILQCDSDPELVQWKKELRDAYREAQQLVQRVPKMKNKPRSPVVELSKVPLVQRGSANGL
Chain of AP-2 complex subunit beta (Homo sapiens) (P63010 whole entry, looked up, the tested form may be a part, one chain of several): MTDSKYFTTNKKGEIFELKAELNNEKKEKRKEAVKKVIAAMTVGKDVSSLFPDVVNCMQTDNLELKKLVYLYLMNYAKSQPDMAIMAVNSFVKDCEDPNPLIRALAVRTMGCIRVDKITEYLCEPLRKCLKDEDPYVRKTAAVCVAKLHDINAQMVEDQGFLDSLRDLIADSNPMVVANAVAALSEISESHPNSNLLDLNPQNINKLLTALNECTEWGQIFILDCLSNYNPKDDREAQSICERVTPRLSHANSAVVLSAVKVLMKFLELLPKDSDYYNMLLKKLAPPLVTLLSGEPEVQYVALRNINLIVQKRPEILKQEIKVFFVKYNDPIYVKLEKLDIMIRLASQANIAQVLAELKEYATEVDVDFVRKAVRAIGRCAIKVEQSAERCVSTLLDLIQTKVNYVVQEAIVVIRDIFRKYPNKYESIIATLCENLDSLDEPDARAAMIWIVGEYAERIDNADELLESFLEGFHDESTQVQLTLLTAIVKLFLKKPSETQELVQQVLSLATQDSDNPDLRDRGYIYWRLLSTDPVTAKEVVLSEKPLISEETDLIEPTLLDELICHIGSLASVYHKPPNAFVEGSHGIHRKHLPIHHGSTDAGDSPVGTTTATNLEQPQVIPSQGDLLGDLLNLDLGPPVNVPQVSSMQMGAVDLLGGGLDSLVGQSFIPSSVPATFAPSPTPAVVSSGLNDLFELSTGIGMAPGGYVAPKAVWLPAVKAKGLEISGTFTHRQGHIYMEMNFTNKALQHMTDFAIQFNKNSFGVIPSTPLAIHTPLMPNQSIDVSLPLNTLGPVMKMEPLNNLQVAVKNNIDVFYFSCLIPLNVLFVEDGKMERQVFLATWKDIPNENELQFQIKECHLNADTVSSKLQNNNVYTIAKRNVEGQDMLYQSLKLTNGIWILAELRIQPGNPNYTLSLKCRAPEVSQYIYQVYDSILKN

One may read the inhibition as the relative decrease from the control value, in per cent. `CCOc1cc(C=O)ccc1OCCSc1ccc(C)cc1`: in experiment [1], the GFP response, % of DMSO is 94.9%. The inhibition in experiment [2] was 9.13%; in experiment [6], -9.69%; in [10] it was 5%. Moreover, the superoxide response (% of plate) in [3] is 108%. Also, the aptamer binding inhibition in experiment [4] was 4%. Moreover, the response was 5.33% in experiment [5] and 5.17% in [7]. For the same compound, the binding (% of control) in [8] was 98.9%. Further, in [9], the efflux inhibition (fraction of control) was 0.08. The differentiation response in [11] is -16.8%.
Consider `CNCCC(Oc1ccc(C(F)(F)F)cc1)c1ccccc1` (stereo not given), for which, in experiment [1], the GFP response, % of DMSO was 97.4%. Also, the inhibition is 6.46% in [2], 13.5% in experiment [6] and 6% in [10]. For the same compound, the superoxide response (% of plate) in experiment [3] is 85.8%. In addition, in experiment [4], the aptamer binding inhibition was 0%. For the same compound, the response was 16.8% in [5] and 1.16% in [7]. In addition, the binding (% of control) in [8] is 94.1%. In addition, the differentiation response in [11] is -1.64%.
With `CCCCN(CCCC)CCCOC(=O)c1ccc(N)cc1`, the GFP response, % of DMSO in experiment [1] was 94.5%. Further, the results for the inhibition in experiment [2], in [6] and in [10] were 0.64%, 6.38% and 9%, respectively. The superoxide response (% of plate) in experiment [3] was 92.8%. In addition, the aptamer binding inhibition in experiment [4] was 0%. Moreover, the response was -0.26% in experiment [5] and -2.47% in [7]. Also, the binding (% of control) in experiment [8] is 104%. For the same compound, the efflux inhibition (fraction of control) in [9] is 0.05. Further, the differentiation response in experiment [11] is 1.64%.
For `COc1cccc(/C=C/C(=O)c2c(O)cc(C)oc2=O)c1O`, in experiment [1], the GFP response, % of DMSO is 94.1%. In addition, the inhibition was -3.16% in experiment [2], 10.4% in experiment [6] and -4% in experiment [10]. Besides, in experiment [3], the superoxide response (% of plate) was 80.7%. For the same compound, the aptamer binding inhibition in experiment [4] was 3%. The figures for the response in experiment [5] and in experiment [7] were 17.4% and 2.77%, respectively. The binding (% of control) in [8] was 104%. In [9], the efflux inhibition (fraction of control) was 0.19. Moreover, in experiment [11], the differentiation response is 5.6%.
`CC(=O)OCC(=O)[C@H]1CC[C@H]2[C@@H]3CCC4=CC(=O)CC[C@]4(C)[C@H]3CC[C@]12C`: in experiment [1], the GFP response, % of DMSO is 95.2%. Further, the inhibition in experiment [2] was -1.3%; in [6] it was -3.8%; in experiment [10], 8%. In experiment [3], the superoxide response (% of plate) is 119%. Moreover, in [4], the aptamer binding inhibition is -1%. The values for the response in experiment [5] and in [7] were -16.7% and -1.21%, respectively. Besides, the binding (% of control) in experiment [8] was 105%. Besides, in experiment [9], the efflux inhibition (fraction of control) was -0.28. Further, in experiment [11], the differentiation response is -1.64%.
Consider `COc1cc(/C=C/C(=O)CC(=O)/C=C/c2ccc(O)c(OC)c2)ccc1O`, for which the GFP response, % of DMSO in [1] was 98.7%. Further, the aptamer binding inhibition in experiment [4] is 6%. Moreover, the results for the response in experiment [5] and in experiment [7] were -195% and -4.77%, respectively. Further, the inhibition in experiment [6] was 14.9%; in experiment [10], -398%. For the same compound, in [8], the binding (% of control) was 129%. The efflux inhibition (fraction of control) in experiment [9] is 0.24. The differentiation response in experiment [11] was 18.8%.
For the compound `CN(C)CCN(Cc1ccccc1)c1ccccn1`, in [1], the GFP response, % of DMSO was 103%. Further, the inhibition was -6.15% in [2], 49.6% in [6] and 113% (active) in experiment [10]. In addition, in experiment [3], the superoxide response (% of plate) was 95.6%. For the same compound, the aptamer binding inhibition in [4] was 1%. For the same compound, the response in experiment [5] was 1.51%; in experiment [7] it was -5.5%. Moreover, the binding (% of control) in [8] was 103%. Also, in [9], the efflux inhibition (fraction of control) is 0.48 (active). The differentiation response in [11] is -1.64%.
As for `CCCCCCCC(=O)OCC(=O)[C@@]1(O)CC[C@H]2[C@@H]3CCC4=CC(=O)CC[C@]4(C)[C@H]3[C@@H](O)C[C@@]21C`, the GFP response, % of DMSO in [1] was 101%. In addition, the inhibition was 11% in [2], -9.35% in [6] and 14% in [10]. Moreover, the superoxide response (% of plate) in experiment [3] was 108%. In addition, the aptamer binding inhibition in experiment [4] is 4%. In addition, the response in experiment [5] is 0.19%; in [7], 10.5%. For the same compound, the binding (% of control) in experiment [8] is 97.1%. The efflux inhibition (fraction of control) in [9] was 0.74 (active). In experiment [11], the differentiation response was 5.13%.
With `CS(=O)(=O)Nc1cccc(C(=O)CC2(O)C(=O)Nc3ccc(Br)cc32)c1` (stereo not given), the GFP response, % of DMSO in [1] was 101%. Also, the inhibition in experiment [2] is -10.8%; in experiment [6] it was 50%; in experiment [10], 7%. In experiment [3], the superoxide response (% of plate) was 112%. The aptamer binding inhibition in experiment [4] was 4%. In addition, the figures for the response in experiment [5] and in experiment [7] were -1.29% and -8.12%, respectively. In experiment [8], the binding (% of control) is 101%. Also, the efflux inhibition (fraction of control) in experiment [9] is 0.08. The differentiation response in [11] is 5.13%.
On to `CC(NCCc1ccc(O)cc1)C(O)c1ccc(O)cc1` (stereo not given), for which, in [1], the GFP response, % of DMSO is 101%. Moreover, the figures for the inhibition in experiment [2], in [6] and in experiment [10] were -13.9%, 5.41% and 10%, respectively. In addition, the superoxide response (% of plate) in [3] was 96.5%. Further, the aptamer binding inhibition in [4] is 2%. The response in experiment [5] was 0.53%; in [7] it was -1.74%. For the same compound, in experiment [8], the binding (% of control) is 103%. In addition, the efflux inhibition (fraction of control) in experiment [9] is -0.31. The differentiation response in experiment [11] is -8.19%.
With `CC(=O)[C@H]1CC[C@H]2[C@@H]3CCC4=CC(=O)CC[C@]4(C)[C@H]3CC[C@]12C`, the GFP response, % of DMSO in [1] is 96%. In addition, the inhibition was 21.7% in [2], -3.41% in [6] and 0% in [10]. Also, the superoxide response (% of plate) in experiment [3] is 136%. Moreover, in experiment [4], the aptamer binding inhibition was 5%. Also, the response was -14.3% in experiment [5] and 5.39% in experiment [7]. The binding (% of control) in [8] is 99.6%. Further, in experiment [9], the efflux inhibition (fraction of control) was 0.275. Moreover, in experiment [11], the differentiation response was -1.65%.
Turning to `O=C1ON=C(c2ccc(Cl)cc2)/C1=C/c1ccc(O)cc1`, the GFP response, % of DMSO in experiment [1] is 95.4%. Besides, the inhibition was 14.6% in [2], -8.88% in experiment [6] and 2% in [10]. For the same compound, the superoxide response (% of plate) in experiment [3] was 93.4%. For the same compound, the aptamer binding inhibition in [4] is 4%. For the same compound, the response in experiment [5] was 33.5%; in [7], -1.63%. Also, the binding (% of control) in experiment [8] was 101%. Besides, the efflux inhibition (fraction of control) in experiment [9] is -0.06. In addition, the differentiation response in experiment [11] was -8.8%.
In the case of `Cc1ccc2[nH]c3c(c2c1)CCNC3=O`, in [1], the GFP response, % of DMSO was 95%. Besides, the inhibition in [2] is 7.22%; in experiment [6] it was -5.6%; in experiment [10], 7%. In addition, the superoxide response (% of plate) in [3] was 95%. In addition, the aptamer binding inhibition in experiment [4] is -2%. Besides, the response in [7] was -10.4%. Also, the binding (% of control) in experiment [8] is 100%. For the same compound, the efflux inhibition (fraction of control) in [9] was -0.2. The differentiation response in [11] is -6.66%.
For the compound `c1ccc2c(c1)CCOC2CNCCCN1CCCCC1` (stereo not given), the GFP response, % of DMSO in experiment [1] is 98.5%. Further, the inhibition in experiment [2] was 14.2%; in experiment [6], -5.37%; in experiment [10] it was -2%. Moreover, the superoxide response (% of plate) in experiment [3] was 110%. Also, the aptamer binding inhibition in experiment [4] was -3%. In addition, the figures for the response in experiment [5] and in experiment [7] were 0.72% and -6.48%, respectively. Also, the binding (% of control) in [8] is 105%. Besides, the efflux inhibition (fraction of control) in [9] was 0.01. In addition, the differentiation response in [11] was -3.28%.

These data come from PubChem BioAssay.
